Rows were chosen to be rich in hits. Some 2.9% of all compounds tested hit in one or more screens of this group.
FID counter – displaces DNA intercalator in HCV helicase counter-screen; DNA fluorescent intercalator displacement, fluorescence; inhibition, % at 7.9 µM; 0.17% of 290,000 active; in the data active means inhibition above about 37%;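 further: 0% = vehicle and 100% = reference compound; higher means more ethidium bromide displaced from hairpin DNA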
MEKK2wt PB1 HTS – raises or lowers MEK5 binding to wildtype human MEKK2 PB1 domain | Q9Y2U5 | bead flow cytometry, Alexa488-MEK5 binding to MEKK2 WT; actives lie on both sides | binding response (% of control), % at 10 µM | 1.1% of 290,000 active | AID 1531; in the data active means binding response below about 67% or above about 130%; inconclusive means no clear call, values can overlap the other calls; inactive means in between
MEKK2mut PB1 HTS – signal of MEK5 binding to mutant human MEKK2 PB1 domain | 0.35% of 290,000 active | bead flow cytometry, Alexa488-MEK5 binding to MEKK2 mutant | percent response, % at 10 µM | AID 1530; in the data active means percent response above about 24%, passing the limit was not always enough
MEKK3 PB1 HTS – modulators (inhibitors or enhancers) of MEK5 binding to human MEKK3 PB1 domain | AID 1529 | bead-based flow cytometry, Alexa488-MEK5 binding to MEKK3; actives lie on both sides; 0 = blocked by unlabeled MEK5, 100 = vehicle | 1.4% of 290,000 active | binding response (% of control), % at 10 µM;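 active means binding response more than 3 SD above or below the average of its plate-row segment, actives on both sides; inconclusive means wells at one plate position flagged as instrument error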;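 further: Alexa488 bead fluorescence after subtracting the streptavidin-only scavenger bead signal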
Target sequence (Q99759 whole entry, looked up, the tested form may be a part): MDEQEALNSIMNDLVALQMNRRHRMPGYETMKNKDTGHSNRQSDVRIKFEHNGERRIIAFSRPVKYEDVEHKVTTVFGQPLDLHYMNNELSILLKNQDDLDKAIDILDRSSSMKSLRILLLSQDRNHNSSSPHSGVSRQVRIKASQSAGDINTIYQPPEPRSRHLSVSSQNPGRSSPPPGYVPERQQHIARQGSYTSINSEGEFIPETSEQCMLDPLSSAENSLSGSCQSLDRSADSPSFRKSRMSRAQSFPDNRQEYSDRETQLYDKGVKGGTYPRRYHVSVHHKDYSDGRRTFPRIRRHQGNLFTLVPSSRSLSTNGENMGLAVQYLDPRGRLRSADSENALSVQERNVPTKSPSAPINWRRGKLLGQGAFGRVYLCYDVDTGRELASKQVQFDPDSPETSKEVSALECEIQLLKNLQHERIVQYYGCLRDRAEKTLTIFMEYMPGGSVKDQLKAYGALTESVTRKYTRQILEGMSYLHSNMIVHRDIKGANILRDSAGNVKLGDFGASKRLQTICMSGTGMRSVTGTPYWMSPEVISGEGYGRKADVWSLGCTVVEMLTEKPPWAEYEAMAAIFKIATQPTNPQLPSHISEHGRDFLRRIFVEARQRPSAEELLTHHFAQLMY
dFosB act – mouse delta FosB homodimer activation | purified delta FosB, TAMRA-CDK5 oligo fluorescence polarization; percent of positive-control signal above neutral wells | activation, % at 25 µM | 0.99% of 340,000 active | AID 493131;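 active means mean activation above about 17%, with every replicate also reaching it, limit read from the data, passing the limit was not always enough; inconclusive means only one of the two conditions met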
MEKK2wt confirm – raises or lowers MEK5 binding to wildtype human MEKK2, retest; shares compounds with MEKK3 PB1 HTS; bead flow cytometry, Alexa488-MEK5 binding to MEKK2 WT; actives lie on both sides; binding response (% of control), % at 10 µM; 2.4% of 5,900 active; AID 1892; in the data active means binding response below about 16% or above about 210%; inactive means in between
MEKK2mut-MEK5 – signal of MEK5 binding to mutant human MEKK2, retest | percent response, % at 10 µM | bead flow cytometry, Alexa488-MEK5 binding to MEKK2 mutant | shares compounds with MEKK3 PB1 HTS | AID 1893 | 2% of 5,900 active; in the data active means percent response mostly above about 71%, no sharp cut-off; inactive means mostly below about 38%;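 further: higher means compound restores mutant binding toward wildtype level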
MEKK3-MEK5 inh – MEKK3-MEK5 PB1 inhibition, single concentration confirmation | shares compounds with MEKK3 PB1 HTS | binding response (% of control), % at 10 µM | 1.8% of 5,900 active | bead flow cytometry, Alexa488-MEK5 binding to MEKK3; active compounds read low;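 active means binding response below 72% of control, or above a set upper limit, though filed actives all read lower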;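 further: 100% = DMSO only wells and 0% = binding blocked by excess unlabeled MEK5; lower values mean stronger disruption of MEK5 binding to MEKK3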
An asterisk follows results filed as active; ? = inconclusive; · = no result shown; ! = not confirmed by another sample; [ ] = another dose, or the depositor's remark.

SMILES | FID counter | MEKK2wt PB1 HTS | MEKK2mut PB1 HTS | MEKK3 PB1 HTS | dFosB act | MEKK2wt confirm | MEKK2mut-MEK5 | MEKK3-MEK5 inh
COc1ccc(C2c3ccc4ccccc4c3Oc3ncn(CCO)c(=N)c32)cc1 (stereo unspecified) | -1.2 | 151.0* | 20.0 | 115.0 | -16.2 | 143.0 | 27.0 | 95.0
CCOC(=O)N1CCN(C(=O)CSc2ccc(-c3ccc(OC)cc3)nn2)CC1 | -29.2 | 97.0 | 2.0 | 103.0 | -13.4 | · | · | ·
C=C(C)c1cccc(C(C)(C)NC(=O)NCc2ccc(OC)cc2)c1 | -8.9 | 104.0 | 0.0 | 133.0* | 1.9 | 104.0 | 6.0 | 105.0
COc1cc(CNCCc2c[nH]c3ccccc23)ccc1OCc1ccccc1F | 21.6 | 244.0* | 60.0* | 115.0 | 4.2 | 170.0 | 73.0* | 108.0
COc1cccc(CNCCc2c[nH]c3ccccc23)c1OCc1ccccc1 | 51.8* | 165.0* | 58.0* | 104.0 | 2.0 | 148.0 | 15.0 | 105.0
CCOC(=O)c1ccc(N2CN(CC)CNC2=S)cc1 | 1.1 | 107.0 | 1.0 | 130.0* | -5.3 | 105.0 | 1.0 | 103.0
Cc1ccc(/C=C/C(=O)N2CCN(c3ncccn3)CC2)o1 | -19.9 | 100.0 | -1.0 | 101.0 | -5.3 | · | · | ·
O=C(Nn1c(O)c(C=C2N=c3ccccc3=N2)sc1=S)c1ccccc1Cl | 18.9 | 58.0*[inhibitor] | -26.0 | 82.0 | -7.0 | 66.0 | -27.0 | 89.0
CN1CCN(S(=O)(=O)c2cccc(C(=O)N3CCN(c4ccccc4)CC3)c2)CC1 | · | · | · | · | 0.1 | · | · | ·
CCc1noc(C)c1C(=O)Nc1ccc(F)c(F)c1 | · | · | · | · | -0.8 | · | · | ·
O=C(O)CSc1cc(C(=O)c2ccccc2O)cn2c(=O)c3c4c(sc3nc12)CCCC4 | -10.4 | 100.0 | 12.0 | 112.0 | -10.6 | · | · | ·
CN(C)CCCN(C(=O)c1sc2ccccc2c1Cl)c1nc2c(F)cccc2s1 | 2.0 | 325.0* | 139.0* | 110.0 | -0.5 | 144.0 | 27.0 | 108.0
CC(NCCC(c1ccccc1)c1ccccc1)c1ccccc1 (stereo unspecified) | 19.5 | 145.0* | 12.0 | 99.0 | -10.1 | 130.0 | 13.0 | 104.0
Cc1ccccc1Nc1nc(N)nc(CSc2nc3ccccc3c(=O)n2C)n1 | -4.2 | 95.0 | -5.0 | 94.0 | 9.0 | · | · | ·
CC(CN1C(C)CCCC1C)OC(=O)c1ccc(Cl)cc1 (stereo unspecified) | 3.7 | 84.0 | -13.0 | 80.0 | 4.8 | · | · | ·
Cc1ccc(N2CC(C(=O)Nc3ccc(S(=O)(=O)N4CCCC4)cc3)CC2=O)cc1 (stereo unspecified) | -26.8 | 45.0*[inhibitor] | -13.0 | 60.0*[inhibitor] | -12.6 | 100.0 | 9.0 | 104.0
O=C(COC(=O)c1cc(=O)[nH]c2ccccc12)NCc1ccccc1Cl | · | · | · | · | 4.8 | · | · | ·
O=C(CCc1nc2ccccc2c(=O)[nH]1)Nc1cc(Cl)ccc1N1CCCC1 | · | · | · | · | -9.3 | · | · | ·
Fc1ccc(NCc2nnc(SCc3nnc(-c4ccccc4)o3)n2CC2CCCO2)cc1 (stereo unspecified) | -25.4 | 123.0 | 6.0 | 124.0* | -16.1 | 91.0 | -5.0 | 95.0
COc1ccc(-c2nn(-c3ccccc3)cc2CN(C)CCn2ccnc2C)c(F)c1 | 24.9 | 57.0 | -37.0 | 44.0*[inhibitor] | -7.6 | 90.0 | -3.0 | 96.0
CCOC(=O)C1(CCOc2ccccc2)CCN(Cc2cc(OC)c3c(c2)OCO3)CC1 | 17.6 | 145.0* | 41.0 | 104.0 | -11.9 | 126.0 | 17.0 | 108.0
CCCN1C2CCCC1CC(NC(=O)NC1CCCCC1)C2 (stereo unspecified) | -1.1 | 2.0*[inhibitor] | -14.0 | 2.0*[inhibitor] | -3.5 | 101.0 | 2.0 | 100.0
N#Cc1sc2nc(C3CC3)cc(-c3ccccc3)c2c1N | -3.9 | 100.0 | 0.0 | 131.0* | 4.3 | 104.0 | 2.0 | 103.0
O=C(Nc1nnc(-c2ccccn2)o1)c1cccc(Cl)c1 | -15.2 | 96.0 | -6.0 | 87.0 | -3.4 | · | · | ·
COc1ccccc1Oc1nc2ccccn2c(=O)c1/C=C(\C#N)C(=O)Nc1c(C)n(C)n(-c2ccccc2)c1=O | -32.6 | 94.0 | -15.0 | 93.0 | -10.7 | · | · | ·
SMILES | FID counter | MEKK2wt PB1 HTS | MEKK2mut PB1 HTS | MEKK3 PB1 HTS | dFosB act | MEKK2wt confirm | MEKK2mut-MEK5 | MEKK3-MEK5 inh
CN(CCOc1ccccc1)CCOc1ccccc1 | 2.9 | 101.0 | 2.0 | 98.0 | -0.2 | · | · | ·
O=C(O)CCNC(=O)/C(=C\C=C\c1ccccc1)NC(=O)c1ccccc1 | -21.0 | 125.0 | 35.0 | 134.0* | 0.7 | 98.0 | -8.0 | 99.0
C#CCOCCOCCOCCNc1nc(N2CCN(C(=O)[C@H](CCCCN)n3cc([C@@H](N)C(C)CC)nn3)CC2)nc(N2CCN(C(=O)[C@H](Cc3cc4ccccc4[nH]3)n3cc([C@@H](N)CC(C)C)nn3)CC2)n1 (stereo partly specified) | 47.7* | 237.0* | 93.0* | 111.0 | 34.4* | 137.0 | 21.0 | 102.0
CCOc1cc(CNCCSc2nnnn2C)cc(Br)c1OCc1ccccc1F | 20.1 | 136.0* | 11.0 | 106.0 | -8.0 | 135.0 | 17.0 | 108.0
CCOC(=O)c1c(C)n(-c2ccc(C)cc2)c2ccc(OCC(O)CN3CCN(C)CC3)cc12 (stereo unspecified) | 23.9 | 289.0* | 104.0* | 104.0 | -19.4 | 214.0* | 71.0* | 112.0
OC(COc1cccc2ccccc12)CN1CCN(c2ccc(Cl)cc2)CC1 (stereo unspecified) | 1.9 | 144.0*! | -2.0 | 102.0 | -8.2 | 113.0 | 8.0 | 105.0
Cc1c(C(=O)NCCN2CCCC(O)C2)oc2c(F)cccc12 (stereo unspecified) | 4.1 | 110.0 | 10.0 | 106.0 | -1.5 | · | · | ·
COC(=O)c1nnn(-c2ccsc2C(=O)OC)c1C(=O)OC | -0.2 | 123.0 | 5.0 | 145.0* | 3.2 | 101.0 | -5.0 | 100.0
COc1cc2cc(CCOC(=O)c3ccc(F)cc3)oc(=O)c2cc1OC | · | · | · | · | -5.7 | · | · | ·
CCN(CC(=O)NCc1ccc(Cl)cc1)C(=O)CCc1ccccc1 | -23.4 | 103.0 | -2.0 | 103.0 | 1.7 | · | · | ·
COc1ccc2c(c1)C(=O)/C(=C/C=C/c1ccccc1)CC2 | 0.0 | 71.0*[inhibitor] | -1.0 | 90.0 | -5.9 | 86.0 | -7.0 | 99.0
CCOc1ccc(OCC(=O)Nc2ccc(OC)cc2[N+](=O)[O-])cc1 | 3.1 | 51.0 | -22.0 | 37.0*[inhibitor] | -10.6 | 101.0 | 1.0 | 101.0
O=C(C[n+]1ccccc1)Nc1c(Cl)cc(Cl)cc1Cl | 7.8 | 86.0 | -14.0 | 86.0 | 0.1 | · | · | ·
Clc1ccc(CN2CCCCCC2)cc1 | 1.9 | 109.0 | 4.0 | 103.0 | 1.8 | · | · | ·
CCN(CC(=O)Nc1ccc(Br)cc1)CC(=O)Nc1cc(C)on1 | · | · | · | · | -3.4 | · | · | ·

Bioassay records as filed in PubChem.
